Rows were chosen to be rich in hits. Some 8% of all compounds tested hit in one or more screens of this group.
MARV entry inh: Marburg virus entry inhibition; Potency, µM (titrated, usually from 37.8 µM), for the others: top-dose activity change, negative = inhibition, actives largely listed as inhibitors; AID 540276; hit rate 1.8% among 300,000; Marburg virus pseudotyped entry inhibition, cell reporter; calls by dose curve; tested in HEK293 cells; further: potency means the concentration at half of the fitted maximal effect; on the % scale 0 is the no-effect control and ±100 the full control effect
FMDV inh: blocks foot and mouth disease virus. Potency, µM (doses to about 57.9 µM), inactives show at the highest dose activity change, negative = inhibition, actives largely listed as inhibitors. FMDV antiviral cell-based qHTS. hit rate 1.2% among 410,000. AID 1159524; calls by dose curve; tested in HEK293T cells; further: read-out not given here; potency means the concentration at half of the fitted maximal effect; on the % scale 0 is the no-effect control and ±100 the full control effect; nearly all actives have a fitted effect of over 45% in size
Lassa entry inh: inhibitors of Lassa virus binding or cell entry; Lassa virus pseudotype entry inhibition, cell reporter; AID 540256; Potency, µM (highest dose often 37.9 µM), for the others: at the top dose activity change, negative = inhibition, hits mostly inhibitors; hit rate 1.2% among 300,000; calls by dose curve; tested in HEK293 cells; further: potency means the concentration at half of the fitted maximal effect; on the % scale 0 is the no-effect control and ±100 the full control effect; nearly all actives have a fitted effect of over 50% in size
HCV inh: HCV inhibition; Huh7.5.1 HCVcc-Cre infection, luciferase reporter, 44 h; Potency, µM (highest dose often 41.8 µM), for inactives: top-dose activity change, negative = inhibition, hits mostly inhibitors; hit rate 3.4% among 340,000; AID 651820; further: potency means the concentration at half of the fitted maximal effect; on the % scale 0 is the no-effect control and ±100 the full control effect
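HCVcc-Cre virus at an moi near 0.5 was added right after compound to cells cultured 4 h from seeding (1,000 cells/well). Luciferase activity was determined 44 h later, 15 min after substrate addition at RT.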
SARS PLP yeast: inhibitors of SARS-CoV papain-like protease in yeast. S. cerevisiae expressing SARS-CoV PLpro, growth rescue. Potency, µM (highest dose often 32.9 µM), for inactives: at the highest dose activity, positive = growth rescue, most hits filed as activators. hit rate 0.19% among 330,000. AID 485353; calls by dose curve; further: potency means the concentration at half of the fitted maximal effect; 0% is about no effect; nearly all actives have a fitted effect of over 55% in size
HCMV antiviral: inhibitors of human cytomegalovirus; HFF cells, HCMV-luciferase reporter, 72 h; active compounds read low; activity change, negative = inhibition, % at 57.5 µM; hit rate 4.5% among 410,000; AID 1259415; in the data active means activity change below about -60%; inconclusive means no clear call, values can overlap the other calls; inactive means above about -39%; further: on the % scale 0 is the no-effect control and ±100 the full control effect
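Steps: HFFs plated, 16 h 37C; compounds added; HCMV-luciferase added to MOI 1 PFU/cell; 72 h 37C; OneGlo reagent, 5 min room temperature; luminescence read, normalized to controls.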
HCV inh confirm: confirmation of hepatitis C virus inhibitors; shares compounds with HCV inh; HCVcc-Cre infectious virus cell assay, luciferase, inhibition; Potency, µM (top dose mostly 41.8 µM), inactives show at the top dose activity, negative = inhibition, most hits filed as inhibitors; hit rate 78% among 640; AID 720575; further: potency means the concentration at half of the fitted maximal effect; nearly all actives have a fitted effect of over 80% in size
HCV host tox: host cell cytotoxicity counter-screen for HCV inhibitors; AID 720576; Potency, µM (doses to about 41.8 µM), inactives show at the top dose activity change, negative = cytotoxicity, usual class: inhibitors; HCV host cell line cytotoxicity counterscreen; hit rate 22% among 640; shares compounds with HCV inh;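 further: potency means the concentration at half of the fitted maximal effect; 44 h compound exposure; on the % scale 0 is the no-effect control and ±100 the full control effect; nearly all actives have a fitted effect of over 55% in size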
* = called active by the depositor; [ ] = dose if it differs, or a comment. Unless noted, the call rests on the fitted dose curve; in most records, active means well fitted curve in the direction sought with a large enough effect; inconclusive means small, poorly fitted or top-dose-only effect, or another doubt; inactive means no such curve, though single readings can be large; an effect the other way counts as inactive or inconclusive.

For COc1ccc2c(c1)c1c(c(=O)n(Cc3ccccc3)c(=O)n1CC(=O)Nc1ccccc1OC)n2C the results were FMDV inh 6%, Lassa entry inh 9%[46.1 µM] and HCMV antiviral 10.
For ON=C1c2cc(OCCN3CCCCC3)ccc2-c2ccc(OCCN3CCCCC3)cc21 the results were MARV entry inh 3.2µM*, FMDV inh -10%, Lassa entry inh inconclusive, HCV inh 3.2µM*, SARS PLP yeast -5%, HCV inh confirm inconclusive and HCV host tox -12%.
Screening Cc1nn2c(NCCCN(C)C)c3c(nc2c1-c1ccccc1)CCCC3 returned MARV entry inh 7.1µM*, FMDV inh -14%, Lassa entry inh inconclusive, HCV inh 2µM*, SARS PLP yeast -1%, HCMV antiviral -20, HCV inh confirm 7µM* and HCV host tox 6%.
Screening COc1ccc(S[C@]2(C(=O)N(C)C)CC(=O)N(c3ccc4ccccc4c3)[C@@H]2c2ccc(OC)cc2)cc1 returned HCMV antiviral 19.
CCN(CC)c1nn2c(=O)c(C(=O)NCc3cccc(C)c3)cnc2s1 was read as FMDV inh -14%, Lassa entry inh inconclusive and HCMV antiviral -16.
`COCc1cccc(C2=CC(=O)C[C@H](c3ccc(OC)cc3)C2)c1` gave FMDV inh 4%, HCV inh inconclusive, SARS PLP yeast -3% and HCMV antiviral 38.
Screening Cc1ccn(CCC(=O)NC2CCCc3c2cnn3-c2cccc(C)c2C)n1 (centres undefined) returned FMDV inh -11%, HCV inh -8%, SARS PLP yeast 15% and HCMV antiviral inconclusive.
Screening COc1ccc(C(=O)N2CCn3c(nnc3C(=O)N3CCCCC3)C2)cc1 returned HCMV antiviral 8.
CC(C)c1c(C(=O)N(C)C2CCN(C)CC2)cnn1-c1nccc(-c2ccco2)n1 was read as FMDV inh -4%.
Screening CCOC(=O)c1c(-c2ccccc2)csc1NC(=S)N(CC)CC returned MARV entry inh inconclusive, FMDV inh inconclusive, Lassa entry inh -8%, HCV inh inconclusive, SARS PLP yeast 6% and HCMV antiviral -11.
For CCOCCCn1c(=NC(=O)c2cccs2)c(C#N)cc2c(=O)n3ccccc3nc21 the results were MARV entry inh -6%, FMDV inh -6%, Lassa entry inh -20%, HCV inh inconclusive, SARS PLP yeast 1% and HCMV antiviral 16.
Screening COCc1cc(C)n(CC(=O)Nc2ccc(N3CCOCC3)cc2)c(=O)c1C#N returned MARV entry inh 0%, FMDV inh -17%, Lassa entry inh 16%, HCV inh 2%[8.37 µM], SARS PLP yeast -3% and HCMV antiviral -35.
For COc1ccc(-c2ccc(SCC(=O)NCc3ccc4c(c3)OCO4)nn2)cc1OC the results were MARV entry inh inconclusive, FMDV inh -26%, Lassa entry inh inconclusive, HCV inh 2.8µM*, SARS PLP yeast 1%, HCMV antiviral 30, HCV inh confirm -25% and HCV host tox -9%.
Screening CCOc1cc(CNCCc2ccc(S(N)(=O)=O)cc2)cc(Cl)c1OCc1ccccc1 returned MARV entry inh inconclusive, FMDV inh 20µM*, Lassa entry inh inconclusive, HCV inh 1.6µM*, SARS PLP yeast -7%, HCMV antiviral -61*, HCV inh confirm 4.4µM* and HCV host tox 13µM*.
Screening CN(N=Cc1ccc(N(C)C)cc1)C(=O)c1ccccc1N returned HCMV antiviral 119.
Screening CC(=O)Nc1cc(C(=O)N2CCSCC2)cc2ncn(CCc3ccccn3)c12 returned FMDV inh -11%.
